Data published in the supplement of paper PMC11732987, “Enantioselective OTUD7B fragment discovery through chemoproteomics screening and high-throughput optimisation” (Communications Chemistry, 2025).

Experiments:
Experiment in all cases: log2 ratio of Biotin-Ahx-Ub-VS probe labelling (compound/DMSO); higher = less target engagement, active = hit call of the paper (q ≤ 0.05, log2 ratio ≤ -1)
Details in all cases: treatment time: 3 h
[1] = compound: ClCC(=O)N[C@H]1CCCc2ccccc12
Method in brief: (§1)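 These values are averaged ratios of compound to vehicle, tested by unpaired t-test. HEK293T lysate (495 µg per sample) was preincubated in triplicate with compound across a concentration series or vehicle for 3 h and then with Biotin-Ahx-Ub-VS at 0.5 µM final for 1 h. Deubiquitinases carrying the probe were NeutrAvidin-enriched, digested with LysC and trypsin, and measured by diaPASEF LC-MS/MS. Ratios are expressed as log2 from global-median-normalised Spectronaut label-free quantities, and only proteins with two or more unique peptides were included.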

[2] = compound: CCC1N(CCc2cc(OC)c(Cl)cc12)C(=O)CCl
Method in brief: (§2)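 Compound at 50 or 200 µM, or DMSO, was applied for 3 h in triplicate to HEK293T lysate (495 µg per sample, Tris/CHAPS/IGEPAL buffer with protease inhibitors), after which Biotin-Ahx-Ub-VS was added at 0.5 µM final for 1 h. The labelled DUBs were pulled down with NeutrAvidin, digested with LysC and trypsin, and run by diaPASEF LC-MS/MS. Ratios are averaged base-two logs of compound over DMSO from median-normalised label-free quantities by unpaired t-test, counting only proteins with at least 2 unique peptides.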

[3] = compound: CCCC1N(CCc2cc(OC)c(OC)cc12)C(=O)CCl
Method in brief: as §2

[4] = compound: CN(Cc1cccc(Br)c1)C(=O)CCl
Method in brief: as §2

[5] = compound: CN(Cc1ccccc1)C(=O)CCl
Method in brief: as §2

[6] = compound: COc1ccc(CN(C)C(=O)CCl)cc1
Method in brief: as §2

[7] = compound: COc1cccc(CN(CCCc2ccccc2)C(=O)CCl)c1
Method in brief: as §2

[8] = compound: ClCC(=O)N1CCc2cc(Cl)c(Cl)cc2C1
Method in brief: as §2

[9] = compound: ClCC(=O)N1CCc2nc(ncc2C1)-c1ccccc1
Method in brief: as §2

[10] = compound: ClCC(=O)N1CCc2nocc2C1
Method in brief: as §2

[11] = compound: ClCC(=O)N1CCc2scc(Br)c2C1
Method in brief: as §2

[12] = compound: ClCC(=O)NC(C1CCCC1)c1cccs1
Method in brief: as §2

[13] = compound: ClCC(=O)NC1CCCc2ccccc12
Method in brief: as §1

[14] = compound: ClCC(=O)N[C@@H]1CCCc2ccccc12
Method in brief: as §1

[15] = compound: CCC1N(CCc2sccc12)C(=O)CCl
Method in brief: as §2

[16] = compound: CN1c2ccccc2C(CS1(=O)=O)NC(=O)CCl
Method in brief: as §2

[17] = compound: Cl.ClCC(=O)N1CCc2ncncc2C1
Method in brief: as §2

[18] = compound: Cl.Cn1ncc2C(CCCc12)NC(=O)CCl
Method in brief: as §2

[19] = compound: ClCC(=O)NC1CCOc2ccccc12
Method in brief: as §2

Measured: log2 ratio of Biotin-Ahx-Ub-VS probe labelling

USP42 (UniProt Q9H9J4)
UniProt Q9H9J4, sequence (Q9H9J4 whole entry): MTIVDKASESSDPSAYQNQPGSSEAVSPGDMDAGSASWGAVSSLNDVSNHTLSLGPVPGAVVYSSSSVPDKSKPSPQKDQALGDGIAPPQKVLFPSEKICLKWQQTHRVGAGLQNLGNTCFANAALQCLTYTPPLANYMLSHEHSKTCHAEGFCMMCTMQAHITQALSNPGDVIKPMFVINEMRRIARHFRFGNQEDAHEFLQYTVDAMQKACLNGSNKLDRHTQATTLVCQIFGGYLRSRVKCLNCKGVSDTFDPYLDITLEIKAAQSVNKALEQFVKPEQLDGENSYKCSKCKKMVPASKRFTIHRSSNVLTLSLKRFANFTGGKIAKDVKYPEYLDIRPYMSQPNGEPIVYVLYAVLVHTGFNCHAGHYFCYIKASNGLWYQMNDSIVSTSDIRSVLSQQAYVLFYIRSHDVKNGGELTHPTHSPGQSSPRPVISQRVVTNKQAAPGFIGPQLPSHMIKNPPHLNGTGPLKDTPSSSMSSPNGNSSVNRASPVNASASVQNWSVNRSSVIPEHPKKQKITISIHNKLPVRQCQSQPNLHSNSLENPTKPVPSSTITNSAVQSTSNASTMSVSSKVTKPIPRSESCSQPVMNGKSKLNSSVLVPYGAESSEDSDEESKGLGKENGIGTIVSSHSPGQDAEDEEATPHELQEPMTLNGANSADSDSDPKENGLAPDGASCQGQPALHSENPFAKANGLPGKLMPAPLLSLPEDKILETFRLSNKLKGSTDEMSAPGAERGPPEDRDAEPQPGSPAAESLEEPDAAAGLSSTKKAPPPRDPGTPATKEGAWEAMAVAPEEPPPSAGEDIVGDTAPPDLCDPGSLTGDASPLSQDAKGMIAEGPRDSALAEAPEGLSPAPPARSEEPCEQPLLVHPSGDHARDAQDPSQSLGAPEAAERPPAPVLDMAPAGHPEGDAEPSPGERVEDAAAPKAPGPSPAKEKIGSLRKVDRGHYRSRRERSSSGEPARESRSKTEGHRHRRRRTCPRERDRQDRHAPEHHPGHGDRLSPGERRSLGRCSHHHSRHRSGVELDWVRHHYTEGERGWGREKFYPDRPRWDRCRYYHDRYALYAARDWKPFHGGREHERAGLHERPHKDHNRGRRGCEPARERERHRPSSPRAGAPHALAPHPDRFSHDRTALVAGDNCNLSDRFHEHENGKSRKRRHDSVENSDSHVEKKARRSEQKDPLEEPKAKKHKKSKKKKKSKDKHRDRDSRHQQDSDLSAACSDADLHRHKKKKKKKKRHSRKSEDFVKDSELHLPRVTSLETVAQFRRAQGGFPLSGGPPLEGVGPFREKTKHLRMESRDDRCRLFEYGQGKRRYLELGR
inactive: [1]; compound concentration: 3.13uM -0.196 | [1]; compound concentration: 6.25uM -0.273 | [1]; compound concentration: 12.5uM -0.0469 | [1]; compound concentration: 25uM 0.0215 | [1]; compound concentration: 50uM -0.0548 | [1]; compound concentration: 100uM 0.132 | [1]; compound concentration: 200uM -0.0982 | [2]; compound concentration: 50uM -0.199 | [2]; compound concentration: 200uM 0.281 | [3]; compound concentration: 50uM -0.0757 | [3]; compound concentration: 200uM 0.0626 | [4]; compound concentration: 50uM 0.0496 | [4]; compound concentration: 200uM 0.397 | [5]; compound concentration: 50uM -0.0195 | [5]; compound concentration: 200uM 0.165 | [6]; compound concentration: 50uM -0.0749 | [6]; compound concentration: 200uM 0.205 | [7]; compound concentration: 50uM 0.0537 | [7]; compound concentration: 200uM 0.284 | [8]; compound concentration: 50uM 0.0405 | [8]; compound concentration: 200uM 0.669 | [9]; compound concentration: 50uM -0.0528 | [9]; compound concentration: 200uM 0.104 | [10]; compound concentration: 50uM 0.0476 | [10]; compound concentration: 200uM 0.187 | [11]; compound concentration: 50uM 0.182 | [11]; compound concentration: 200uM 0.44 | [12]; compound concentration: 50uM -0.428 | [12]; compound concentration: 200uM 0.159

USP20 (UniProt Q9Y2K6)
UniProt Q9Y2K6, sequence (Q9Y2K6 whole entry): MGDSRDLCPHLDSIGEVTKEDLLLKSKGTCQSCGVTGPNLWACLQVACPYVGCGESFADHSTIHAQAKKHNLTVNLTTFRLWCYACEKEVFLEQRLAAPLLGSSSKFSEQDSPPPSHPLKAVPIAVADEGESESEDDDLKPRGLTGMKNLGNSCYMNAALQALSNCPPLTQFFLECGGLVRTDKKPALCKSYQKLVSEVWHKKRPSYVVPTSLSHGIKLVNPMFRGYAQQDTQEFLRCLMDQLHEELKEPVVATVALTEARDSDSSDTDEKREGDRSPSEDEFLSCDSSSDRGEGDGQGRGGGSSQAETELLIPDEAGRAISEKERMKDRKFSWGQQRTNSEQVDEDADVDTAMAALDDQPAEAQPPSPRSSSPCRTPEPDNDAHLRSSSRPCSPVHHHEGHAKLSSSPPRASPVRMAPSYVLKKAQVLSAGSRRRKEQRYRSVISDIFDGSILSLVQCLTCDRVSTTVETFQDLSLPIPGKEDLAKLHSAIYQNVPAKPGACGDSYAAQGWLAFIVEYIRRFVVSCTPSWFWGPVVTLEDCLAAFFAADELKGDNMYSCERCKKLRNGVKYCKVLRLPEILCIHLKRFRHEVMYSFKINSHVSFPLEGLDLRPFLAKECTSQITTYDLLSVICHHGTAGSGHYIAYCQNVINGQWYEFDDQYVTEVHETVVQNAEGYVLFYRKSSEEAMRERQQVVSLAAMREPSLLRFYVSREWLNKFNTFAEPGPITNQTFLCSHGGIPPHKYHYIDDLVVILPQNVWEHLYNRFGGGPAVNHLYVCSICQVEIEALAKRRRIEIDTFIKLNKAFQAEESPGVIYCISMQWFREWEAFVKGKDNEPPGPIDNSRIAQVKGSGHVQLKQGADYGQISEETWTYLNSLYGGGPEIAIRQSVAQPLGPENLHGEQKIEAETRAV
inactive: [13]; compound concentration: 0.78uM -0.154 | [13]; compound concentration: 1.56uM -0.0255 | [13]; compound concentration: 3.13uM -0.00841 | [13]; compound concentration: 6.25uM -0.000882 | [13]; compound concentration: 12.5uM -0.0255 | [13]; compound concentration: 25uM 0.0283 | [13]; compound concentration: 50uM 0.0248 | [13]; compound concentration: 100uM -0.235 | [13]; compound concentration: 200uM -0.41 | [14]; compound concentration: 0.78uM -0.0803 | [14]; compound concentration: 1.56uM 0.0532 | [14]; compound concentration: 3.13uM -0.0362 | [14]; compound concentration: 6.25uM -0.00476 | [14]; compound concentration: 12.5uM -0.141 | [14]; compound concentration: 25uM -0.125 | [14]; compound concentration: 50uM -0.102 | [14]; compound concentration: 100uM -0.0854 | [14]; compound concentration: 200uM -0.279 | [1]; compound concentration: 0.78uM -0.0632 | [1]; compound concentration: 1.56uM 0.0904 | [1]; compound concentration: 3.13uM -0.0898 | [1]; compound concentration: 6.25uM 0.0566 | [1]; compound concentration: 12.5uM 0.0631 | [1]; compound concentration: 25uM -0.0313 | [1]; compound concentration: 50uM 0.0027 | [1]; compound concentration: 100uM -0.13 | [1]; compound concentration: 200uM -0.329

USP19 (UniProt O94966)
UniProt O94966, sequence (O94966 whole entry): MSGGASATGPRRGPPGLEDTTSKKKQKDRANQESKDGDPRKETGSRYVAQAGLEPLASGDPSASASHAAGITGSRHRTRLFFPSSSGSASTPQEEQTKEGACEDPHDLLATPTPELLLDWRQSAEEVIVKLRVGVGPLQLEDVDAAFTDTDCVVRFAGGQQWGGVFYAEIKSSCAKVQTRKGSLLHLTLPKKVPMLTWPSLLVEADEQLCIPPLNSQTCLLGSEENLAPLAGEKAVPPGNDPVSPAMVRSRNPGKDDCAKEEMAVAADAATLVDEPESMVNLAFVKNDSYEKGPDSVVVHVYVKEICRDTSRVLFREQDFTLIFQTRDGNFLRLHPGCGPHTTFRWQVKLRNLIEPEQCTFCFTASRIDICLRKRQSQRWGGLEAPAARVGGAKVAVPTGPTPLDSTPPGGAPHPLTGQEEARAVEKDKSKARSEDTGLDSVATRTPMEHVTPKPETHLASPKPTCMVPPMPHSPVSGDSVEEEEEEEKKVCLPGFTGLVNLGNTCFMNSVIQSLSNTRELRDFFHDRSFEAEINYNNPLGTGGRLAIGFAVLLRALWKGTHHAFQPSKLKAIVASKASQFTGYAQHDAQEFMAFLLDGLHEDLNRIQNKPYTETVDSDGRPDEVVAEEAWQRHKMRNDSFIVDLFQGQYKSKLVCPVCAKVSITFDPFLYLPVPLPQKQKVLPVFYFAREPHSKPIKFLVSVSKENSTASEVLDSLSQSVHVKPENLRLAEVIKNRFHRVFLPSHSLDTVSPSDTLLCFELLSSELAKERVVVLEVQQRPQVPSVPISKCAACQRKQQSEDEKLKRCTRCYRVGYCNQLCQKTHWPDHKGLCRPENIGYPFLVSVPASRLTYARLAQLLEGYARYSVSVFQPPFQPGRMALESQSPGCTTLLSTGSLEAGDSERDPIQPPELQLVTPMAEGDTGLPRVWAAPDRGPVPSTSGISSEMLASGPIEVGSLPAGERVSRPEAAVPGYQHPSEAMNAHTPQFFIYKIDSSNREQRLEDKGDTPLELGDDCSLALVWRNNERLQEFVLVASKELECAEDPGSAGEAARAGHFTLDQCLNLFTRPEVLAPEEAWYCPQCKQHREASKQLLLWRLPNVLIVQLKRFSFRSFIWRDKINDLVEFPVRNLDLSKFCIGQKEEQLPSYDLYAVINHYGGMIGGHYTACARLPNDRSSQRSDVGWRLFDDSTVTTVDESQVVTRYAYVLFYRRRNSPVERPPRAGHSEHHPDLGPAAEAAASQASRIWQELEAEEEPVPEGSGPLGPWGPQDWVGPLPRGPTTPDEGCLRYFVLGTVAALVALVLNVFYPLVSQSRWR
active: [17]; compound concentration: 200uM -1.13 | [2]; compound concentration: 200uM -2.38 | [3]; compound concentration: 50uM -1.67 | [3]; compound concentration: 200uM -3.32 | [4]; compound concentration: 200uM -1.2 | [7]; compound concentration: 200uM -1.37 | [8]; compound concentration: 200uM -3.11 | [9]; compound concentration: 200uM -2.01 | [10]; compound concentration: 200uM -1.17 | [11]; compound concentration: 200uM -2.35
inactive: [15]; compound concentration: 50uM -0.285 | [15]; compound concentration: 200uM -0.845 | [16]; compound concentration: 50uM -0.191 | [16]; compound concentration: 200uM -0.286 | [17]; compound concentration: 50uM -0.264 | [18]; compound concentration: 50uM 0.00316 | [18]; compound concentration: 200uM -0.0581 | [19]; compound concentration: 50uM -0.218 | [19]; compound concentration: 200uM -0.211 | [13]; compound concentration: 0.78uM 0.0115 | [13]; compound concentration: 1.56uM 0.0325 | [13]; compound concentration: 3.13uM -0.14 | [13]; compound concentration: 6.25uM -0.00117 | [13]; compound concentration: 12.5uM -0.0872 | [13]; compound concentration: 25uM -0.173 | [13]; compound concentration: 50uM -0.131 | [13]; compound concentration: 100uM -0.081 | [13]; compound concentration: 200uM -0.216 | [14]; compound concentration: 0.78uM -0.105 | [14]; compound concentration: 1.56uM -0.0178 | [14]; compound concentration: 3.13uM -0.00588 | [14]; compound concentration: 6.25uM 0.0401 | [14]; compound concentration: 12.5uM -0.0591 | [14]; compound concentration: 25uM -0.121 | [14]; compound concentration: 50uM -0.26 | [14]; compound concentration: 100uM -0.182 | [14]; compound concentration: 200uM -0.339 | [1]; compound concentration: 0.78uM -0.0486 | [1]; compound concentration: 1.56uM -0.0156 | [1]; compound concentration: 3.13uM 0.00736 | [1]; compound concentration: 6.25uM 0.0504 | [1]; compound concentration: 12.5uM -0.0195 | [1]; compound concentration: 25uM -0.0989 | [1]; compound concentration: 50uM -0.0366 | [1]; compound concentration: 100uM -0.126 | [1]; compound concentration: 200uM -0.311 | [2]; compound concentration: 50uM -0.648 | [4]; compound concentration: 50uM -0.419 | [5]; compound concentration: 50uM -0.372 | [5]; compound concentration: 200uM -0.827 | [6]; compound concentration: 50uM -0.301 | [6]; compound concentration: 200uM -0.572 | [7]; compound concentration: 50uM -0.64 | [8]; compound concentration: 50uM -0.948 | [9]; compound concentration: 50uM -0.512 | [10]; compound concentration: 50uM -0.407 | [11]; compound concentration: 50uM -0.747 | [12]; compound concentration: 50uM -0.0897 | [12]; compound concentration: 200uM -0.299
